{"source": "PubChem BioAssay (NCATS)", "note": "Records with an inconclusive call do not appear. Active and inactive are the calls of the source. Unless noted, the call rests on the fitted dose curve; in most records, active means well fitted curve in the direction sought with a large enough effect; inconclusive means small, poorly fitted or top-dose-only effect, or another doubt; inactive means no such curve, though single readings can be large; an effect the other way counts as inactive or inconclusive. Potency means the concentration at half of the fitted maximal effect.", "data": [{"tested_on": "not listed separately", "experiment": "NCATS anti-infectives library activity on HEK293 viability as a counter-qHTS vs the C. elegans viability qHTS (AID 1745854); on activity change, negative = cytotoxicity: on the % scale 0 is the no-effect control and ±100 the full control effect", "conditions": "HEK293 viability counter-screen; series mostly up to 41.8 µM; activity change, negative = cytotoxicity: at the top concentration", "outline": "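Cytotoxicity in human HEK293 cells is measured by ATP-dependent CellTiter-Glo luminescence following a 24 hr incubation with titrated library compounds at 37C. Top final concentration is 41.7 uM.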", "values": [{"smiles": "[Hg+][c]1ccccc1", "Potency": "2 µM (active)"}, {"smiles": "CC[C@H]1CN2CCc3cc(OC)c(OC)cc3[C@@H]2C[C@@H]1C[C@H]1NCCc2cc(O)c(OC)cc21", "activity change, negative = cytotoxicity": "-26.8% (inactive)"}, {"smiles": "C[C@@H](COc1ccc(Oc2ccccc2)cc1)Oc1ccccn1", "activity change, negative = cytotoxicity": "-17.7% [at 83.3 µM] (inactive)"}, {"smiles": "CC(=O)O[C@H]1[C@H]2[C@@H](OC(=O)Cc3ccccc3)[C@@H](C)C[C@]2(OC(C)=O)C(=O)/C(C)=C/[C@@H]2[C@H](CC[C@@]13CO3)C2(C)C", "activity change, negative = cytotoxicity": "-29% (inactive)"}, {"smiles": "O=C(Nc1ccccc1F)N[C@H]1N=C(c2ccccc2)c2ccccc2NC1=O", "activity change, negative = cytotoxicity": "-6.87% (inactive)"}, {"smiles": "O=C(Nc1ccccc1F)N[C@@H]1N=C(c2ccccc2)c2ccccc2NC1=O", "activity change, negative = cytotoxicity": "-2.96% (inactive)"}, {"smiles": "Nc1cccc(C(OCCN2CCCCC2)c2cc3nccc(C(=O)O)c3s2)c1", "note": "(configuration not stated)", "activity change, negative = cytotoxicity": "-3.19% (inactive)"}, {"smiles": "C[C@@H](N)C(=O)N[C@@H](CO)C(=O)N[C@H](C(=O)N[C@H](C(=O)N[C@H](C(=O)N[C@@H](CC(N)=O)C(=O)N[C@@H](Cc1ccc(O)cc1)C(=O)N[C@H](C(N)=O)[C@@H](C)O)[C@@H](C)O)[C@@H](C)O)[C@@H](C)O", "activity change, negative = cytotoxicity": "2.02% (inactive)"}]}, {"tested_on": "not listed separately", "experiment": "NCATS anti-infectives library activity on the primary C. elegans qHTS viability assay (AID 1745855; calls by dose curve)", "conditions": "C. elegans worm area imaging, day 7; series mostly up to 41.8 µM; outcome: at the top concentration", "outline": "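Viability is taken from GFP fluorescence of PE254-GFP-FLuc C. elegans imaged by laser cytometry over 7 days. Ten L1 worms per well grow at 21 °C on TOP10 E. coli capsules with titrated compound; levamisole marks toxicity.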", "values": [{"smiles": "[Hg+][c]1ccccc1", "Potency": "8.16 µM (active)"}, {"smiles": "CC[C@H]1CN2CCc3cc(OC)c(OC)cc3[C@@H]2C[C@@H]1C[C@H]1NCCc2cc(O)c(OC)cc21", "outcome": "inactive"}, {"smiles": "COC(=O)C[C@@](O)(CCC(C)(C)O)C(=O)O[C@@H]1C(OC)=C[C@]23CCCN2CCc2cc4c(cc2[C@@H]13)OCO4", "outcome": "inactive"}]}, {"biological_target": "Nuclear receptor subfamily 1 group I member 3 (Homo sapiens) (UniProt Q14994)", "sequence (Q14994 whole entry, looked up)": "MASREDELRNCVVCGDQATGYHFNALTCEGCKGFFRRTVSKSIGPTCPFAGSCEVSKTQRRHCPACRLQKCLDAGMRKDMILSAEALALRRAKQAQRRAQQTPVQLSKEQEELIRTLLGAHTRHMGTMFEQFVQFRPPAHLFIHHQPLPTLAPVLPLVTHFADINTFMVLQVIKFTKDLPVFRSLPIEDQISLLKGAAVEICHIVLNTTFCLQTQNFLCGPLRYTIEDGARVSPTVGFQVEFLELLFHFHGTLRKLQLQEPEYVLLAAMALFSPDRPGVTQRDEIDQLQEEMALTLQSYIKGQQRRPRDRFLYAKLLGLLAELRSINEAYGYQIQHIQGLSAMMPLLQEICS", "experiment": "Primary qHTS for antagonist of constitutive androstane receptor (CAR) against the NCATS DSHEA and TCM libraries (AID 1794836)", "conditions": "CAR reporter cell assay, antagonist mode, luciferase; series mostly up to 40 µM; activity change, negative = inhibition: at the top concentration", "outline": "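HepG2 cells stably carrying hCAR and a CYP2B6 luciferase reporter (2,500 cells/well) attached for 5 h, then received compounds with 48 uM CITCO for 24 h at 37C. ONE-Glo luminescence read antagonism; CellTiter-Fluor (405/540 nm) gave viability.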", "values": [{"smiles": "C=C[C@H]1CN2CC[C@@]3(C(=O)Nc4ccccc43)[C@@H]2C[C@@H]1/C(=C\\OC)C(=O)OC", "Potency": "3.98 µM (active)"}, {"smiles": "CC[C@@H]1CN2CC[C@]3(C(=O)Nc4ccccc43)[C@@H]2C[C@@H]1/C(=C\\OC)C(=O)OC", "Potency": "3.98 µM (active)"}, {"smiles": "CC12CC3(O)OC(O1)C1(COC(=O)c4ccc(O)cc4)C3CC21OC1OC(CO)C(O)C(O)C1O", "note": "(configuration not stated)", "activity change, negative = inhibition": "-21.8% (inactive)"}, {"smiles": "C=C1C[C@@]23CC[C@H]4[C@](C)(CCC[C@]4(C)C(=O)O[C@@H]4O[C@H](CO)[C@@H](O)[C@H](O)[C@H]4O)[C@@H]2CC[C@]1(O[C@H]1O[C@@H](CO)[C@H](O)[C@@H](O)[C@@H]1O)C3", "activity change, negative = inhibition": "-22.3% (inactive)"}, {"smiles": "Cc1ccc(C(C)C)cc1", "activity change, negative = inhibition": "-16.6% [at 68.2 µM] (inactive)"}, {"smiles": "O=c1ccc2ccc(O)cc2o1", "activity change, negative = inhibition": "-0.823% (inactive)"}, {"smiles": "C=C1CC/C=C(/C)CC[C@@H]2[C@@H]1CC2(C)C", "activity change, negative = inhibition": "-2.13% (inactive)"}, {"smiles": "COc1cc2c(cc1O)C[C@H]1c3c(cc(OC)c(O)c3-2)CCN1C", "activity change, negative = inhibition": "63.3% (inactive)"}, {"smiles": "COC1=C(OC)C(=O)C(C/C=C(\\C)CC/C=C(\\C)CC/C=C(\\C)CC/C=C(\\C)CC/C=C(\\C)CC/C=C(\\C)CC/C=C(\\C)CC/C=C(\\C)CC/C=C(\\C)CCC=C(C)C)=C(C)C1=O", "activity change, negative = inhibition": "-29.3% (inactive)"}, {"smiles": "C=C[C@H]1CN2CCc3c([nH]c4ccccc34)[C@H]2C[C@@H]1/C(=C\\OC)C(=O)OC", "activity change, negative = inhibition": "36.6% (inactive)"}, {"smiles": "CCCCCCCCCCCCCCCCCCCC(=O)O", "activity change, negative = inhibition": "-19.3% (inactive)"}, {"smiles": "C=C(C)C(CC=C(C)C)CC12CC(CC=C(C)C)C(C)(C)C(CC=C(C)C)(C(=O)/C(=C(\\O)c3ccc(O)c(O)c3)C1=O)C2=O", "note": "(configuration not stated)", "activity change, negative = inhibition": "-11% (inactive)"}, {"smiles": "CCCCCCC/C=C/C(=O)CCc1ccc(O)c(OC)c1", "activity change, negative = inhibition": "11.8% (inactive)"}, {"smiles": "OC[C@H]1O[C@@H](OC[C@H]2O[C@@H](OC/C=C/c3ccccc3)[C@H](O)[C@@H](O)[C@@H]2O)[C@@H](O)[C@@H]1O", "activity change, negative = inhibition": "-28.9% [at 22 µM] (inactive)"}, {"smiles": "O=C(/C=C/c1ccc(O)c(O)c1)O[C@@H]1CC(C(=O)O)=C[C@@H](O)[C@H]1O", "activity change, negative = inhibition": "-17.1% (inactive)"}, {"smiles": "COc1ccc(-c2coc3cc(O[C@@H]4O[C@H](CO)[C@@H](O)[C@H](O)[C@H]4O)ccc3c2=O)cc1", "activity change, negative = inhibition": "157% (inactive)"}, {"smiles": "COc1cc(-c2oc3cc(O)cc(O)c3c(=O)c2O)ccc1O", "activity change, negative = inhibition": "-6.67% (inactive)"}, {"smiles": "CCCCCCCC/C=C\\CCCCCCCCCCCCCC(=O)O", "activity change, negative = inhibition": "-16.8% (inactive)"}, {"smiles": "C[C@@H]1CC[C@]2(C)CC[C@]3(C)C(=CC(=O)C4[C@@]5(C)CC[C@@H](O)[C@](C)(C(=O)O)C5CC[C@]43C)C2[C@H]1C", "note": "(some centres not stated)", "activity change, negative = inhibition": "-23.8% (inactive)"}, {"smiles": "CCCCCCCCC[C@@H](O)CC(=O)CCc1ccc(O)c(OC)c1", "activity change, negative = inhibition": "123% (inactive)"}, {"smiles": "CC(C)=CCC[C@](C)(O[C@@H]1O[C@H](CO)[C@@H](O)[C@H](O)[C@H]1O)[C@H]1CC[C@]2(C)[C@@H]1[C@H](O)C[C@@H]1[C@@]3(C)CC[C@H](O)C(C)(C)[C@@H]3[C@@H](O[C@@H]3O[C@H](CO)[C@@H](O)[C@H](O)[C@H]3O)C[C@]12C", "activity change, negative = inhibition": "27.6% (inactive)"}, {"smiles": "O=C(O[C@@H]1Cc2c(O)cc(O)cc2O[C@@H]1c1ccc(O)c(O)c1)c1cc(O)c(O)c(O)c1", "activity change, negative = inhibition": "-26.3% (inactive)"}, {"smiles": "CCCCCCCC/C=C/CCCCCCCCCC(=O)O", "activity change, negative = inhibition": "-21.7% (inactive)"}, {"smiles": "Cc1ccc(O)c(O)c1", "activity change, negative = inhibition": "90.4% [at 68.2 µM] (inactive)"}, {"smiles": "CCCCCCCCCCCCCCCCCCCCCC(=O)O", "activity change, negative = inhibition": "-12.6% (inactive)"}, {"smiles": "COC1=C[C@@]23CCN(C)[C@H](Cc4ccc(OC)c(O)c42)C3=CC1=O", "activity change, negative = inhibition": "-1.7% (inactive)"}, {"smiles": "CC/C=C\\C/C=C\\C/C=C\\CCCCCCCC(=O)O", "activity change, negative = inhibition": "-21.5% (inactive)"}, {"smiles": "CC(C)=CCCC(C)(OC1OC(COC2OC(CO)C(O)C2O)C(O)C(O)C1O)C1CCC2(C)C1C(O)CC1C3(C)CCC(OC4OC(CO)C(O)C(O)C4OC4OC(CO)C(O)C(O)C4O)C(C)(C)C3CCC12C", "note": "(configuration not stated)", "activity change, negative = inhibition": "-23.8% (inactive)"}, {"smiles": "O=Cc1ccccc1O", "activity change, negative = inhibition": "-34.4% [at 68.2 µM] (inactive)"}, {"smiles": "COC(=O)C1=CO[C@@H](C)[C@@H]2CN3CC[C@@]4(C(=O)Nc5ccccc54)[C@@H]3CC12", "note": "(some centres not stated)", "activity change, negative = inhibition": "-31% (inactive)"}, {"smiles": "O=C(O)CC(O)(C(=O)O)C(O)C(=O)O", "note": "(configuration not stated)", "activity change, negative = inhibition": "-22% (inactive)"}]}]}
